For some of these results: Potency and affinity values are given separately. Activity calls are given as the source filed them.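 Rule for the calls, unless noted: active = primary screen hit whose calcium fluorescence ratio, in both repeats, exceeds the weak agonist control mean by 3 SD; inactive = the rest.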
Tests used:
[1] = system: TRPC4 beta (transient receptor potential cation channel C4), mouse; assay: TRPC4 cation channel opening, retest – cell-based, Fluo4 calcium, HEK293 TRPC4beta/mu-opioid, duplicates, 10 µM, confirmation (AID 2426;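 active = fluorescence ratio normalized to control raised more than 50% in primary screen plus both repeat runs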); conditions: Fluo4 calcium fluorescence, at 10 µM; active compounds read high
[2] = system: transient receptor potential cation channel C4 beta (TRPC4), mouse; assay: TRPC4 cation channel opening, second retest – cell-based, second round, Fluo4, HEK293 TRPC4beta/mu-opioid, 1 µM, confirmation (AID 2461;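 active = primary screen active and over 50% activation in each of two duplicate runs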); conditions: Fluo4 calcium fluorescence, at 1 µM; active compounds read high
[3] = system: TRPC4 (transient receptor potential cation channel C4 beta), mouse; assay: potentiation of DAMGO EC20 TRPC4 response – cell-based, second round, Fluo-4, HEK293 TRPC4beta/mu-opioid, 1 µM, confirmation (AID 2554;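 active = primary screen hit whose fluorescence ratio, in both repeats, exceeds the weak agonist control mean by 3 SD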); conditions: DAMGO EC20, Fluo-4 calcium flux, at 1 µM; active compounds read high
[4] = system: TRPC4 beta (transient receptor potential cation channel C4), mouse; assay: potentiation of DAMGO EC20 TRPC4 response – cell-based, Fluo-4, HEK293 TRPC4beta/mu-opioid, confirmation (AID 2555); conditions: DAMGO EC20, Fluo-4 calcium flux, at 10 µM; active compounds read high
[5] = target: Short transient receptor potential channel 4 (Mus musculus) (UniProt Q9QUQ5); assay: blockers of DAMGO-evoked TRPC4 calcium flux – cell-based, Fluo4, HEK293 TRPC4beta/mu-opioid, confirmation (AID 2636;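 active = calcium signal cut by more than 3 SD below the full-agonist control yet still positive, in both repeats and the earlier primary screen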); conditions: at 10 µM; active compounds read high
Short transient receptor potential channel 4 (Mus musculus), sequence (Q9QUQ5 whole entry, looked up): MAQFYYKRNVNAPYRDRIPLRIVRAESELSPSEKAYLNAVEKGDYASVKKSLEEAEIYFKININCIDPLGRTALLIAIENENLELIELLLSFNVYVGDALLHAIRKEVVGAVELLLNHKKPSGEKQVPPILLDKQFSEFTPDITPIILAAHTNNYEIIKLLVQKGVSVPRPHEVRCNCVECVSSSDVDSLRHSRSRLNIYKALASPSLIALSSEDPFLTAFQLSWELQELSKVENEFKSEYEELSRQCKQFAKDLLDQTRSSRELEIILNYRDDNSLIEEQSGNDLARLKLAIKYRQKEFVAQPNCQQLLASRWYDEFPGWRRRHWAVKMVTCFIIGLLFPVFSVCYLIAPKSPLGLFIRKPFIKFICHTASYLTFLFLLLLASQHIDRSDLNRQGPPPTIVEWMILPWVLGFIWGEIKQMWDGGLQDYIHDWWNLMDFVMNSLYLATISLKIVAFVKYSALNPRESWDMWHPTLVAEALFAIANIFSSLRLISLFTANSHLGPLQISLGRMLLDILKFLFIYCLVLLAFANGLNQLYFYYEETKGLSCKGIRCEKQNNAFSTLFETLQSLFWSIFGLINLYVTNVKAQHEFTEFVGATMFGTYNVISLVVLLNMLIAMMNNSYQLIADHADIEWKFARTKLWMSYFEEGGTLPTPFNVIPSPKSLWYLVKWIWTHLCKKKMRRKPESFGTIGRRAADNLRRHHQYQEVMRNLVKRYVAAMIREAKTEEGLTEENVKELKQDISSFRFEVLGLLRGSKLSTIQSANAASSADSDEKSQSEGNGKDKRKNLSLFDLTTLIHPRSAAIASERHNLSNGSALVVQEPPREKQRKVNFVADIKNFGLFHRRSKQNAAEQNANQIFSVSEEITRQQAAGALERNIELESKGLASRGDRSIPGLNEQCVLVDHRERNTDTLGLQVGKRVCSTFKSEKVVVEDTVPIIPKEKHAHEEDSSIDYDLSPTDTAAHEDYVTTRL

[6] = target: Short transient receptor potential channel 4 (Mus musculus) (UniProt Q9QUQ5); assay: blockers of DAMGO-evoked TRPC4 calcium flux – cell-based, second round, Fluo4, HEK293 TRPC4beta/mu-opioid, 1 µM, confirmation (AID 2637;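 active = calcium signal ratio cut to more than 3 SD under the fully stimulated control mean yet still positive, in both repeats and the primary screen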;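 for inhibition: percent of integrated ratio relative to wells lacking test compound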); conditions: at 1 µM; active compounds read high
[7] = target: Short transient receptor potential channel 4 (Mus musculus) (UniProt Q9QUQ5); assay: calcium entry via TRPC4 opening agents – cell-based, HEK293 TRPC4/mu-opioid, Fluo-4 calcium, dose response (AID 434937;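 active = primary screen activator hit with a dose response curve and TRPC4 channel activation at any tested dose; inactive = no activation, no dose response, or not a primary hit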)
[8] = target: Short transient receptor potential channel 4 (Mus musculus) (UniProt Q9QUQ5); assay: potentiation of DAMGO-evoked TRPC4 calcium signal – cell-based, HEK293 TRPC4/mu-opioid, Fluo-4 calcium, EC20 DAMGO, dose response (AID 434941;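 active = earlier screen potentiator hit that boosts the TRPC4 ion channel at some dose, with a dose response; inactive = no potentiation, no dose response, or not a prior hit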;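 note: calcium entry triggered by an EC20 dose of DAMGO at the co-expressed mu-opioid receptor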)
[9] = target: Short transient receptor potential channel 6 (Mus musculus) (UniProt Q61143); assay: TRPC6 blockade by TRPC4 inhibitor hits – cell-based, HEK293, membrane potential dye, duplicate, selectivity assay for TRPC4 inhibitor project, confirmation (AID 434948;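 active = active in primary screen and both duplicates, each dropping signal beyond three positive-control SD with fluorescence still positive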); conditions: HEK293 TRPC6, membrane potential dye fluorescence, at 10 µM, stimulated with maximal-effect acetylcholine; active compounds read high
Short transient receptor potential channel 6 (Mus musculus), sequence (Q61143 whole entry, looked up): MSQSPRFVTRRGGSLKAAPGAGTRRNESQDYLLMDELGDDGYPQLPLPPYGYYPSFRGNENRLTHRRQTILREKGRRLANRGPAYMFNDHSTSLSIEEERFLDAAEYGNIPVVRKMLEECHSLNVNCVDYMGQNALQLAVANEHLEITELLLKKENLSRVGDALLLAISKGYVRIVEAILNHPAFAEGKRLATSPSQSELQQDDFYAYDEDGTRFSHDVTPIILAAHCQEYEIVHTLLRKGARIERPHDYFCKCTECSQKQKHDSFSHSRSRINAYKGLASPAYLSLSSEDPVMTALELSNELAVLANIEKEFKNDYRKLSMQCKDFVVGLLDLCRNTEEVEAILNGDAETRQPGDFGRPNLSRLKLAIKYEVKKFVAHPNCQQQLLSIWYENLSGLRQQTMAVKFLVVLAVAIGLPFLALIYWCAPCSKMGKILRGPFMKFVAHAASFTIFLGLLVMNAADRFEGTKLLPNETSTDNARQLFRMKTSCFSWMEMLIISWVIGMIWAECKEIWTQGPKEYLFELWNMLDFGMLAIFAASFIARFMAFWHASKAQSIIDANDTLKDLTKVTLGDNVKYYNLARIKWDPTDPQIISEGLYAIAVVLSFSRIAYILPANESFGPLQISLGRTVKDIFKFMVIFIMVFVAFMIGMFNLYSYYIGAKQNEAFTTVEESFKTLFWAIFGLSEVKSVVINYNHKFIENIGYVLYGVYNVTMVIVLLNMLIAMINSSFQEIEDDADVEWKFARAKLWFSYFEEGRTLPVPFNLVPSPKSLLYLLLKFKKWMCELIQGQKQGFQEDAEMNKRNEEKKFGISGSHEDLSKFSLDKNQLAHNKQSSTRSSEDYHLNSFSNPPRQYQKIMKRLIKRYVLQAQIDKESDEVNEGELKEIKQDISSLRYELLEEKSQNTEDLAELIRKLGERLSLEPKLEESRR

[10] = target: Short transient receptor potential channel 6 (Mus musculus) (UniProt Q61143); assay: TRPC6 opening by TRPC4 activator hits – cell-based, HEK293, membrane potential dye, duplicate, selectivity assay for TRPC4 activator project, confirmation (AID 434950;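 active = membrane potential signal rise above negative control mean plus 3 SD in both duplicates, also active in the earlier TRPC4 screen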); conditions: HEK293 TRPC6, membrane potential fluorescence, at 10 µM; activation: active compounds read high; outcome: activation
[11] = target: Short transient receptor potential channel 6 (Mus musculus) (UniProt Q61143); assay: positive modulators of mouse TRPC6 channel – HEK293 cells, membrane potential dye, duplicate, selectivity assay for TRPC4 potentiator project, confirmation (AID 434952;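 active = compound raising the membrane signal above positive-control mean plus 3 SD in both repeats, and a primary screen hit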); conditions: HEK293 TRPC6, membrane potential dye fluorescence, at 10 µM, maximal acetylcholine added after compound; active compounds read high
[12] = target: Short transient receptor potential channel 4 (Mus musculus) (UniProt Q9QUQ5); assay: calcium flux activators in TRPC4/5HT1a cells, counter-screen for TRPC4 activator project, cell-based, second counter screen, HEK293 TRPC4/5HT1a, Fluo-4 (AID 434977;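 active = calcium signal rise above buffer-control mean plus 5 SD in both duplicates, and also a hit in the primary screen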); conditions: Fluo-4 calcium flux, at 10 µM; active compounds read high
[13] = serotonin-gated TRPC4 signal block – cell-based, second counter screen, HEK293 TRPC4/5HT1a, Fluo-4, counter-screen for TRPC4 inhibitor project, confirmation (AID 434978;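 active = primary screen active whose calcium signal fell more than 3 SD beyond the full-serotonin control mean in both duplicate plates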;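 for outcome: serotonin given first at submaximal then at maximal dose after compound preincubation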); conditions: Fluo-4 calcium flux, at 10 µM, serotonin added to trigger calcium flux; active compounds read high
[14] = system: TRPC4 (mouse), co-expressed with 5HT1a in HEK293; assay: enhancement of serotonin-evoked TRPC4 response – cell-based, second counter screen, HEK293 TRPC4/5HT1a, Fluo-4, counter-screen for TRPC4 potentiator project, confirmation (AID 434979;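 active = signal rise over 3 SD above mean of control wells given weak agonist, in both repeats and first screen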); conditions: Fluo-4 calcium flux, at 10 µM, serotonin added at its EC20 dose; active compounds read high
[15] = nonspecific calcium rise without TRPC4 – cell-based, HEK293 mu-opioid receptor line, counter-screen for TRPC4 activator project, confirmation (AID 449723;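 active = hit in primary screen, with calcium signal over 5 SD above buffer well mean in both duplicates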;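 note: counter screen cells carry the mu-opioid receptor alone and lack TRPC4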); conditions: HEK293 mu-opioid cells, Fluo-4 calcium fluorescence, at 10 µM; active compounds read high
[16] = nonspecific potentiation of DAMGO calcium response – cell-based, HEK293 mu-opioid receptor line, counter-screen for TRPC4 allosteric potentiator project, confirmation (AID 449724;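 active = calcium signal rise more than 3 SD above the low-dose agonist control mean, in both duplicate plates and the primary screen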); conditions: HEK293 mu-opioid receptor cells, Fluo-4 calcium flux, at 10 µM, compound added before EC20 DAMGO stimulus; active compounds read high

Measured: inhibition

Oc1ccc(CN2CCCCC2)nc1-c1ccccc1
active: [5] 92% | [6] 43% | [13] 31.7%
inactive: all other assays above

CCOC(=O)C1(CCOc2ccccc2)CCN(Cc2cccs2)CC1
active: [5] 80%
inactive: all other assays above

CCC(O)(c1ccc(OC)cc1)C(CN1CCOCC1)c1ccccc1 (stereo unspecified)
active: [5] 92% | [6] 52% | [13] 14.9%
inactive: all other assays above

C=CCNc1nc(N2CCCC2)nc2ccccc12
active: [5] 98% | [6] 74% | [9] 37.5% | [13] 19.9%
inactive: all other assays above

Cc1cccc(N2CCN(Cc3ccoc3)CC2)c1C
active: [5] 72% | [13] 25.2%
inactive: all other assays above

Cc1cc(CN2CCCC(C(=O)Nc3ccc(-c4nc5ccccc5[nH]4)cc3)C2)n[nH]1 (stereo unspecified)
active: [5] 77% | [6] 61% | [13] 37.2%
inactive: all other assays above

C=CCOc1ccc(C2CC(C)=NN2c2ccccc2)cc1 (stereo unspecified)
active: [5] 84% | [6] 44% | [13] 32%
inactive: all other assays above

O=C(COC(=O)C1CC1)Nc1nc(-c2ccc(F)c(F)c2)cs1
active: [5] 70% | [13] 41.5%
inactive: all other assays above

CN1CCN(Cc2cn[nH]c2-c2ccc(F)cc2F)[C@@H](c2ccccc2)C1
inactive: all assays above

CC#CC[N+](C)(C)CCCCCCCCCCCC
active: [5] 97% | [6] 55% | [9] 36% | [13] 9.36%
inactive: all other assays above

Cc1ccc(C[n+]2cc(-c3ccc(Cl)cc3)n3c2CCC3)cc1
active: [5] 73% | [6] 64% | [13] 41.9%
inactive: all other assays above

COc1cc2c(cc1OC)C(C)N(CCc1ccc(Cl)cc1)CC2 (stereo unspecified)
active: [5] 75%
inactive: all other assays above

CCCOc1ccc(Br)cc1/C=N/O
active: [6] 54%
inactive: all other assays above

OCCNCc1cc(Br)ccc1OCc1ccc(Cl)cc1Cl
active: [5] 49% | [13] 24.9%
inactive: all other assays above

CC1CCCN1CC#CC(O)(c1ccccc1)c1ccccc1 (stereo unspecified)
active: [5] 79% | [6] 62% | [9] 13.5% | [13] 33.5%
inactive: all other assays above

Cc1nn(-c2nc3ccccc3n2Cc2ccccc2)c2c1C(=O)CC(C)(C)C2
active: [5] 72% | [13] 13.5%
inactive: all other assays above

Source: PubChem BioAssay
